# According to PubChem BioAssay (Tox21):
# Values joined by “and” are separate entries in the source; they are usually repeats but may differ in a detail not shown here. Equal entries are not always repeated. Records with an inconclusive call do not appear. Active and inactive are the calls of the source. Calls follow the shape of the dose curve; as a rule, active = well fitted cell-killing curve with a large enough effect in the repeat runs; inconclusive = weak or mixed curves, or effect the other way; inactive = no such curve, though single readings can be large or run the other way.
# Assay: qHTS assay to identify small molecule antagonists of the retinoid-related orphan receptor gamma (ROR-gamma) signaling pathway - cell viability counter screen (AID 1159520); also: nearly all actives have a fitted effect of over 50% in size
# Conditions: Tet-on RORgamma CHO cells viability, ATP luminescence, 16 h; series mostly up to 92.4 µM; activity, negative = cytotoxicity: at the top concentration
# Excerpt: U.S. Tox21 Program National Center for Advancing Translational Sciences [NCATS] NIH Chemical Genomics Center [NCGC] U.S. Environmental Protection Agency [EPA] National Institutes of Environmental Health Sciences [NIEHS] National Toxicology Program [NTP] U.S. Food and Drug Administration [FDA] Tox21 Assay Overview: Nuclear steroid hormone receptors are involved in many biological processes including inflammatory responses, cell proliferation, and apoptosis. Environmental factors or compounds disrupting these nuclear receptor pathways and gene expression may promote susceptibility to immunotoxicants and autoimmune diseases. One important group of these expression factors are the retinoid-related orphan receptors. To assess compounds that may interfere with the retinoid-related orphan receptor gamma (ROR-gamma) transcription factor, a cell-based luciferase assay was used. The CHO cell-based assay utilizes a TET-inducible ROR expression factor and ROR response element-LUC reporter gene. Reporter gene activity was induced using Doxycycline Hyclate and measured after 16 hr incubation. Tet-on ROR gamma CHO cells were used to screen against the Tox21 10K compound library for cytotoxicity by measuring the viability of the cells based on the quantitation of the ATP.
# Tox21 Assay Protocol Summary: Tet-on ROR gamma CHO cells were dispensed at 1,000 cells in 4 uL of culture medium per well into white wall/solid bottom 1536-well plates using a Multidrop Combi (Thermo Scientific, Waltham, MA) dispenser. Following incubation at 37 C and 5% CO2 for 4 hr, 23 nL of compounds dissolved in DMSO, positive controls or DMSO only were transferred by a Pintool station (Kalypsys, San Diego, CA) and after 2 hr incubation at 37 C, one ul of 1 uM (final concentration) of Doxycycline Hyclate was added to all the wells by using a Flying Reagent Dispenser (FRD) (Aurora Discovery, San Diego, CA). After 16 hr incubation at 37 C and 5% CO2, 5 uL of CellTiter-Glo reagent (Promega Corporation, Madison, WI) was added to each assay plate using FRD. After 30 min incubation at room temperature, luminescence was quantified on a ViewLux plate reader (Perkin Elmer, Waltham, MA).
# % is scaled to controls: 0 for no effect and ±100 for the full control effect; potency is read from the fitted curve at half-maximal effect.
Compound,"activity, negative = cytotoxicity",Potency
O=C(O)c1ccc(=O)[nH]c1,1.05% [at 42.5 µM] (inactive),
COC(=O)Cc1ccccc1,5.77% (inactive),
O=C(N[C@H]1CN2CCC1CC2)c1ccc2c(c1)OCCO2,1.47% (inactive),
C=CCSSCC=C,4.04% (inactive),
O=S(=O)(c1ccccc1)c1ccccc1,-0.207% (inactive),
OCC1CO1 (stereo not given),,inactive
CNC(=O)Oc1cccc(N=CN(C)C)c1,-8.06% (inactive),
C=CCc1ccc(OC(=O)Cc2ccccc2)c(OC)c1,8.3% (inactive),
Cc1cnc(C2=NC(C)(C(C)C)C(=O)N2)c(C(=O)O)c1 (stereo not given),1.91% (inactive),
O=C(Cc1ccccc1)OCCc1ccccc1,-10.7% (inactive),
O=C(Cc1ccccc1)c1ccccc1,0.285% (inactive),
CCC1(C2=NCCN2)Cc2ccccc2O1 (stereo not given),3.23% [at 42.5 µM] (inactive),
CN1CC[C@]23c4c5ccc(O)c4O[C@H]2[C@@H](O)CC[C@H]3[C@H]1C5,1.4% (inactive),
Nc1ccccc1C(=O)OCCc1ccccc1,,inactive
C#CC(O)(C=CCl)CC (stereo not given),5.96% [at 42.5 µM] (inactive),
Cc1ccccc1,2.67% (inactive),
CCCCC(CC)CO[N+](=O)[O-] (stereo not given),-6.07% (inactive),
O=C(N/N=C/c1ccc([N+](=O)[O-])o1)c1cc([N+](=O)[O-])cc([N+](=O)[O-])c1O,-0.181% [at 42.5 µM] (inactive),
CCCCC#N,8.47% (inactive),
CCCCCCCCCCCCCCCl,2.06% (inactive),

Compound,"activity, negative = cytotoxicity",Potency
N#CC1(N=NC2(C#N)CCCCC2)CCCCC1,-3.17% (inactive),
CC1(C)[C@H](C(=O)O[C@H](C#N)c2cccc(Oc3ccccc3)c2)[C@@H]1C=C(Br)Br,,inactive
OCCSSCCO,7.32% (inactive),
CC(C)(C)NCC(O)c1cc(Cl)c(N)c(C(F)(F)F)c1 (stereo not given),4.75% [at 42.5 µM] (inactive),
C[N+]1(CCF)[C@@H]2CC[C@H]1CC(OC(=O)C(O)(c1ccccc1)c1ccccc1)C2 (stereo not given in full),4.56% [at 42.5 µM] (inactive),
CC(O)CN1CCN(CC(=O)[O-])CCN(CC(=O)[O-])CCN(CC(=O)[O-])CC1.[Gd+3] (stereo not given),2.93% [at 42.5 µM] (inactive),
NCCc1cc(O)c(O)cc1O,-17.9% [at 42.5 µM] (inactive),
C=CCOCC1CO1 (stereo not given),-11.2% (inactive),
CC(Cc1ccccc1)NCc1ccccc1Cl (stereo not given),-1.01% [at 42.5 µM] (inactive),
CC(C)(C)N(NC(=O)c1ccc(Cl)cc1)C(=O)c1ccccc1,-1.55% (inactive),
O=C(O)c1cc(I)cc(I)c1I,0.888% (inactive),
C[CH2][Hg][S]c1ccccc1C(=O)O,,1.09 µM (active) and 1.68 µM (active)
COc1ccccc1N1CCNCC1,-0.582% [at 42.5 µM] (inactive),
CC(C)C1(C)N=C(c2ncccc2C(=O)O)NC1=O (stereo not given),-0.104% (inactive),
CCOP(=O)(SC(C)CC)N1CCSC1=O (stereo not given),0.795% (inactive),
CCOC(=O)NC(O)C(Cl)(Cl)Cl (stereo not given),-3.88% [at 42.5 µM] (inactive),
Cc1nc2ccccc2c(=O)n1-c1ccccc1Cl,1.18% (inactive),
COc1ccc(C(=O)c2c(C)n(CCN3CCOCC3)c3ccccc23)cc1,-1.17% [at 42.5 µM] (inactive),
CC(Oc1cccc(Cl)c1)C(=O)O (stereo not given),-1.16% (inactive),
C1CS1,3.68% (inactive),
